PubChem BioAssay
Activity calls are given as the source filed them. Unless noted, no rule for the calls is given here.

Experiments:
[1] = tested on: Wnt5a (protein binding on small-molecule microarray); assay: small molecules binding Wnt5a protein – biophysical, small-molecule microarray, 635/667 nm fluorescence, primary screen (AID 1142); conditions: 635 nm fluorescence, higher = more signal;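 also: fluorescence read at 667 nm with signal to noise per printed feature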
[2] = ATP-based viability of Huh7 replicon cells – cell-based, CellTiter-Glo luminescence, basal, 48 h, cytotoxicity control for HCV replication inhibitor project, primary screen (AID 1143); conditions: higher = more signal, called active from +8 up or from −8 down;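 also: Huh7 hepatoma cells carrying a hepatitis C replication reporter with no stimulus; test concentration not given here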
[3] = Pseudomonas biofilm growth suppression – PAO1 strain, BacTiter-Glo luminescence, LB-PBS, primary screen (AID 1144); conditions: P. aeruginosa PAO1 biofilm, 12 h, higher = more signal
[4] = basal CRE-LacZ reporter activity in PC12 – cell-based, unstimulated, primary screen (AID 1145); conditions: no forskolin, luminescence, 4.5 h, higher = more signal, called active from +8 up or from −8 down
[5] = forskolin-driven CRE-LacZ activity in PC12 – cell-based, CRE-LacZ reporter, forskolin-stimulated, primary screen (AID 1146); conditions: luminescence, 4.5 h, higher = more signal, called active from +8 up or from −8 down;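 also: PC12 cells with 6xCRE LacZ reporter stimulated by forskolin 10 µM; beta-galactosidase reporter signal reflecting CREB driven transcription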
[6] = target: Streptavidin (Streptomyces avidinii) (UniProt P22629); assay: compounds binding control protein streptavidin – biophysical, small-molecule microarray, 635/667 nm fluorescence, artefact control for SMM compound annotation, primary screen (AID 1147); conditions: higher = more signal;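 also: signal reflects streptavidin binding to arrayed compounds as a control protein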
Sequence of Streptavidin (Streptomyces avidinii) (P22629 whole entry, looked up): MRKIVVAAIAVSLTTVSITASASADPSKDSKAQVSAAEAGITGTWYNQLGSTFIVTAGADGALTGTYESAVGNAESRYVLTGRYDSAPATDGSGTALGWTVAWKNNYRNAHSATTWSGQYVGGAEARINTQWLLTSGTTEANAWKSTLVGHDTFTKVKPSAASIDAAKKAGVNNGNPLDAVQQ

[7] = probe aInhba binding on compound microarray – biochemical, small-molecule microarray, 635/667 nm fluorescence, primary screen (AID 1148); conditions: higher = more signal;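 also: score merges 667nm spot fluorescence with signal-to-noise for antibody binding to printed compounds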
Torsin-1A (Homo sapiens) [8] = target: Torsin-1A (Homo sapiens) (UniProt O14656); assay: TOR1A wild-type binding on microarray – cell lysate, small-molecule microarray, lysate, 635/667 nm, primary screen (AID 1149); conditions: COS7 hTOR1A-WT lysate, 635 nm fluorescence, higher = more signal
Sequence of Torsin-1A (Homo sapiens) (O14656 whole entry, looked up): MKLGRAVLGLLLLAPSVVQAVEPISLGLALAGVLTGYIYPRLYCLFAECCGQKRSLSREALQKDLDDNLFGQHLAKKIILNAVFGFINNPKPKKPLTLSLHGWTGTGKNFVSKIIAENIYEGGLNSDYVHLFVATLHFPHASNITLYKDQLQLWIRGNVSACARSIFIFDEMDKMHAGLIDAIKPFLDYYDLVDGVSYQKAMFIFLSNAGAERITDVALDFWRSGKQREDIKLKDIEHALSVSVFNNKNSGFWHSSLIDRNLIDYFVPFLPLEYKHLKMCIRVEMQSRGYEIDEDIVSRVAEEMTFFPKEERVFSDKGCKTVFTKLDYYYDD

Torsin-1A (Homo sapiens) [9] = target: Torsin-1A (Homo sapiens) (UniProt O14656); assay: torsin A mutant lysate binding on microarrays – cell lysate, small-molecule microarray, COS7 lysate, 635/667 nm fluorescence, primary screen (AID 1150); conditions: COS7 hTOR1A mutant lysate, 635 nm fluorescence, higher = more signal;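 also: score pools 667 nm emission and signal to noise measuring lysate protein binding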
[10] = tested on: Sonic hedgehog protein (Shh); assay: Sonic hedgehog microarray binding compounds – biochemical, small-molecule microarray, 635/667 nm fluorescence, primary screen (AID 1151); conditions: 635 nm fluorescence, higher = more signal;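 also: Shh protein binding to compounds spotted on small-molecule microarray slides; score combines spot fluorescence intensity with signal-to-noise across triplicate slides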

Structure (SMILES) | composite z-score [1] | z-score [2] | z-score [3] | z-score [4] | z-score [5] | composite z-score [6] | composite z-score [7] | composite z-score (Torsin-1A (Homo sapiens) [8]) | composite z-score (Torsin-1A (Homo sapiens) [9]) | composite z-score [10]
CCOC(=O)C[C@H]1[C@H](OC(=O)c2ccc(-c3ccccc3)cc2)[C@@H](NC(=O)c2ccccc2)c2cc(OCCCO)ccc2N1C(=O)Cc1ccc(OC)cc1 | 0.0137 | 0.0974 (inactive) | -0.962 (inactive) | 0.0035 (inactive) | -0.701 (inactive) | -0.238 | 0.0001 | -0.0369 | -0.456 | 0.0151
CN(C)C(=O)[C@]1(Cc2ccccc2)N=C(c2ccc(OCCCO)cc2)O[C@@H]1c1ccccc1N=[N+]=[N-] | 0.435 | -4.22 (inactive) | 0.54 (inactive) | -0.459 (inactive) | -1.58 (inactive) | 1.06 | 0.143 | 0.37 | 0.523 | 0.0841
CC(C)(C)OC(=O)CC[C@@]1(C(=O)N2CCCCC2)N=C(c2ccc(OCCCO)cc2)O[C@@H]1c1ccccc1 | 0.94 | -2.99 (inactive) | -0.34 (inactive) | 1.66 (inactive) | 0.127 (inactive) | 1.82 | 0.283 | 0.766 | 0.912 | -0.45
O=C1O[C@H](c2ccccc2)[C@H](c2ccccc2)N2[C@H]1[C@@H](C(=O)NC[C@H](O)c1ccccc1)[C@]1(C(=O)Nc3ccccc31)[C@H]2c1ccc(O)cc1 | 0.378 | -1.1 (inactive) | -1.25 (inactive) | -1.29 (inactive) | -0.423 (inactive) | 0.287 | -0.128 | 0.643 | 0.506 | 1.5
Cc1ccc(S[C@]2(C(=O)O)CC(=O)N(C(C)C)[C@@H]2c2ccc(CO)cc2)cc1 | -0.201 | -2.62 (inactive) | -2.2 (inactive) | -0.206 (inactive) | -0.244 (inactive) | -0.186 | -0.147 | -0.366 | 1.12 | -0.317
[N-]=[N+]=Nc1ccccc1C[C@]1(C(=O)NCc2ccccc2)N=C(c2ccc(OCCCO)cc2)O[C@H]1c1ccccc1N=[N+]=[N-] | 0.933 | -4.05 (inactive) | 0.0249 (inactive) | 1.77 (inactive) | -0.741 (inactive) | 1.73 | -0.156 | 0.109 | 0.286 | -0.4
COC(=O)[C@@]1(Cc2ccc(OC)cc2)[C@H]2c3cc(C(=O)N4CCCC4)n(CCCNc4ncc(C(F)(F)F)cc4Cl)c3C[C@H]2CN1C(=O)c1ccccc1 | 1.53 | -3.28 (inactive) | 0.0557 (inactive) | 0.769 (inactive) | 0.627 (inactive) | 1.25 | 0.826 | 0.0188 | 0.27 | -0.418
O=C1NC(=O)C2C1C=CC(C(O)C1CC=CCC1)N2Nc1ccccn1 (stereo not given) | 0.524 | 0.607 (inactive) | -0.893 (inactive) | -0.329 (inactive) | 0.383 (inactive) | 0.0992 | -0.0645 | 0.153 | -0.0899 | 0.682
COc1ccc(C(O)C2C=CC3C(=O)N(C)C(=O)C3N2N(c2ccccc2)c2ccccc2)c2ccccc12 (stereo not given) | 0.151 | 0.497 (inactive) | -0.347 (inactive) | 0.246 (inactive) | 1.1 (inactive) | 0.797 | 0.0342 | 0.415 | 0.526 | 1.11
COCCOC(=O)N1C(=O)[C@@]2(c3cc(C#CC4=CCCCC4)ccc31)[C@H](C(N)=O)[C@H]1C(=O)O[C@H](c3ccccc3)[C@H](c3ccccc3)N1[C@@H]2c1ccc(O)cc1 | 0.838 | -4.06 (inactive) | -1.29 (inactive) | -0.931 (inactive) | -0.438 (inactive) | 1.14 | -0.0736 | 1.03 | 0.931 | 1.08
CC1CC/C=C\[C@H]2OC34C=CCN(c5ccc6ccccc6c5)C(=O)[C@H]3N(CCO)C(=O)[C@@H]4C2C(=O)O1 (stereo not given in full) | 0.451 | -0.929 (inactive) | 0.282 (inactive) | -0.35 (inactive) | 0.289 (inactive) | -0.818 | 0.0301 | -1.34 | 0.652 | 0.0032
CC(C)(C)OC(=O)CC[C@]1(C(N)=O)N=C(c2ccc(OCCCO)cc2)O[C@H]1c1ccccc1 | 0.836 | -0.408 (inactive) | 0.304 (inactive) | -0.585 (inactive) | -0.121 (inactive) | 0.679 | 0.4 | -0.037 | 0.941 | -0.332
COc1cc(OC)c(C(O)C2C=CC3C(=O)NC(=O)C3N2Nc2ccccn2)cc1Br (stereo not given) | 0.364 | 0.996 (inactive) | -0.874 (inactive) | -0.326 (inactive) | -0.527 (inactive) | -0.118 | -0.0791 | -0.105 | 0.197 | 0.754
O=C(NCc1ccccc1)[C@@H]1c2ccccc2C(=O)N(C2Cc3ccccc3C2)[C@H]1c1ccc(CO)cc1 | 0.303 | -0.746 (inactive) | 0.317 (inactive) | 0.764 (inactive) | 0.134 (inactive) | 0.49 | 0.196 | -0.0754 | 0.165 | 1.31
COC(=O)[C@H](Cc1ccccc1)N[C@H](/C=C/C1CC1)[C@@H](O)Cc1ccccc1 | -0.711 | -1.78 (inactive) | -0.555 (inactive) | 2.59 (inactive) | -1.23 (inactive) | -0.841 | -0.322 | -0.795 | -0.533 | -0.345
